PubChem BioAssay (NCATS)
Values joined by “and” are separate entries in the source; they are usually repeats but may differ in a detail not shown here. Equal entries are not always repeated. Results filed as inconclusive are left out. More than one record can exist for a structure, and the calls need not agree. Active and inactive are the calls of the source. Calls come from the whole dose curve; as a rule, active = well fitted curve in the direction sought with a large enough effect; inconclusive = small, poorly fitted or top-dose-only effect, or another doubt; inactive = no such curve, though single readings can be large; an effect the other way counts as inactive or inconclusive.

What was measured:
[1] = Viability qHTS for spleen associated tyrosine kinase inhibitor (SYKi) naive MV4-11 cells (AID 1963823); note: nearly all actives have a fitted effect of over 40% in size
Outline: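 SYKi-naive MV4-11 AML cells, 500 per well, were exposed to library compounds for 72 hr at 37 C, 5% CO2. Viability was then read by CellTiter-Glo luminescence after 10 min at room temperature.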

[2] = Viability qHTS for spleen associated tyrosine kinase inhibitor (SYKi) drug resistant MV4-11 cells (AID 1963824); note: nearly all actives have a fitted effect of over 35% in size
Outline: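 SYK-inhibitor-resistant MV4-11 AML cells were seeded at 500 per well onto compound and cultured 72 hours (37 °C, 5% CO2). CellTiter-Glo was then added, and after 10 min at room temperature, luminescence gave viability.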

[3] = Quantitative highthroughput screen to assess conditional lethalithy of NOMO1 cells grown in RPMI1640 with untreated serum (RPMI+s) (AID 1963876); note: nearly all actives have a fitted effect of over 35% in size;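 for Viability: 100% = DMSO wells and 0% = empty wells without cells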
Outline: (§1)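 Each medium arm—HPLM with 10% dialyzed FBS, or RPMI1640 with 5 mM glucose and 10% untreated or dialyzed FBS—was screened against an 11-point, 3-fold compound titration for 48 h at 37 °C, with CellTiter-Glo luminescence as endpoint.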

[4] = Quantitative highthroughput screen to assess conditional lethalithy of NOMO1 cells grown in RPMI1640 with dialyzed fetal bovine serum (RPMI+ds) (AID 1963877); note: nearly all actives have a fitted effect of over 30% in size;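 for Viability: series mostly up to about 46 µM; 100% = DMSO control wells and 0% = empty wells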
Outline: as §1

[5] = Quantitative highthroughput screen to assess conditional lethalithy of NOMO1 cells grown in Human Plasma-Like Medium with dialyzed fetal bovine serum (HPLM+ds) (AID 1963878); note: nearly all actives have a fitted effect of over 35% in size;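 for Viability: 100% = DMSO wells and 0% = empty wells on each plate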
Outline: as §1

[6] = Quantitative highthroughput screen to assess conditional lethalithy of P12 Ichikawa cells grown in Human Plasma-Like Medium with dialyzed fetal bovine serum (HPLM+ds) (AID 1963879); settings: Potency: viability; note: nearly all actives have a fitted effect of over 35% in size; for Viability: series mostly up to about 46 µM
Outline: as §1

[7] = Quantitative highthroughput screen to assess conditional lethalithy of SEM cells grown in Human Plasma-Like Medium with dialyzed fetal bovine serum (HPLM+ds) (AID 1963882); note: nearly all actives have a fitted effect of over 35% in size; for Viability: series mostly up to about 46 µM
Outline: as §1

[8] = Quantitative highthroughput screen to assess conditional lethalithy of SEM cells grown in RPMI1640 with unreated serum (RPMI+s) (AID 1963883); note: nearly all actives have a fitted effect of over 35% in size;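 for Viability: 100% = DMSO wells and 0% = empty wells without cells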
Outline: as §1

[9] = Quantitative highthroughput screen to assess conditional lethalithy of SEM cells grown in RPMI1640 with dialyzed fetal bovine serum (RPMI+ds) (AID 1963884); note: nearly all actives have a fitted effect of over 35% in size;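 for Viability: series mostly up to about 46 µM; 100% = DMSO control wells and 0% = empty wells without cells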
Outline: as §1

[10] = Cellular viability qHTS for adrenocortical cancer (ACC) cell line SW-13 (AID 1963989); settings: SW-13 ACC cells viability, CellTiter-Glo, 48 h; activity (max response): stronger effect = lower value; note: nearly all actives have a fitted effect of over 65% in size;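 for activity (max response): cells grown in serum-free medium with ITS supplement; % is set by controls: 0 for no effect and ±100 for the full control effect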
Outline: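 Viability was read as CellTiter-Glo luminescence after 48 h compound treatment (up to 46 uM final) of SW-13 cells grown serum-free; titration curves were fit with a four-parameter logistic model to give IC50 and efficacy.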

[11] = Cellular viability qHTS for adrenocortical cancer (ACC) cell line NCI-H295R (AID 1963990); note: nearly all actives have a fitted effect of over 60% in size
Outline: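 CellTiter-Glo ATP luminescence, read 48 h after compound addition, measured viability of NCI-H295R adrenocortical cells grown serum-free with ITS. Final concentrations spanned up to 46 uM. Data normalized to DMSO and doxorubicin, fitted for IC50 and maximal response.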

[12] = Quantitative highthroughput screen to assess conditional lethalithy of P12 Ichikawa cells grown in RPMI1640 with untreated serum (RPMI+s) (AID 1963881); settings: Potency: viability; note: nearly all actives have a fitted effect of over 35% in size;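 for Viability: series mostly up to about 46 µM; 100% = DMSO wells and 0% = empty wells without cells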
Outline: as §1

[13] = Quantitative highthroughput screen to assess conditional lethalithy of P12 Ichikawa cells grown in RPMI1640 with dialyzed fetal bovine serum (RPMI+ds) (AID 1963880); settings: Potency: P12-Ichikawa viability; note: nearly all actives have a fitted effect of over 35% in size;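 for Viability: 100% = DMSO wells and 0% = empty wells on each plate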
Outline: as §1
Potency is the fitted concentration of half-maximal effect.

SMILES | Potency [1] | Potency [2] | Potency [3] | Potency [4] | Potency [5] | Potency [6] | Potency [7] | Potency [8] | Potency [9] | Potency [10] | Potency [11] | Potency [12] | activity (max response) [10] | Potency [13]
O=C(CCCCCCC(=O)Nc1cccnc1)NO | 3320 nM (active) | 3720 nM (active) | 20.9 µM (active) | 20.9 µM (active) | 18.7 µM (active) | 7.43 µM (active) | 8.33 µM (active) | 8.33 µM (active) | 6.62 µM (active) | 12.6 µM (active) | 4.47 µM (active) | – | – | –
COC(=O)[C@H](CCCN=C(N)N)NS(=O)(=O)c1ccc(C)cc1 | inactive | inactive | inactive | inactive | 6.62 µM (active) | inactive | – | – | – | – | inactive | inactive | 6.08% (inactive) | –
Oc1ccc2ccccc2c1SSc1c(O)ccc2ccccc12 | 5.9 µM (active) and 11.6 µM (active) | 5.25 µM (active) and 9.2 µM (active) | inactive | inactive | inactive | inactive | – | – | – | – | 31.6 µM (active) | – | – | –
O=C(O)c1ccc2c(c1)nc(Nc1cccc(Cl)c1)c1ccncc12 | 1.84 µM (active) and 1.32 µM (active) | 1.64 µM (active) and 1.66 µM (active) | 5.9 µM (active) | 7.43 µM (active) | 4.69 µM (active) | – | – | – | – | 3.55 µM (active) | 2.51 µM (active) | 4.69 µM (active) | – | 5.9 µM (active)
Cc1cn[nH]c1 | inactive | inactive and 18.6 µM (active) | inactive | inactive | 16.6 µM (active) | inactive | – | – | inactive | – | inactive | inactive | 12.7% (inactive) and 11.3% (inactive) | –
CCN(CC)CCOc1ccc(Nc2ncc3cc(-c4c(Cl)cccc4Cl)c(=O)n(C)c3n2)cc1 | 66.1 nM (active) | 118 nM (active) | 2.64 µM (active) | 2.96 µM (active) | 2.64 µM (active) | 3.72 µM (active) | – | – | 2.35 µM (active) | 1 µM (active) | 0.794 µM (active) | 2.96 µM (active) | – | –
O=C1N(c2ccccc2)c2ccccc2C1(Cc1ccncc1)Cc1ccncc1 | inactive | inactive | inactive | inactive | inactive | inactive | inactive | – | inactive | – | inactive | – | -5.03% (inactive) and 7.18% (inactive) | –
Cc1cc(O)c2c(c1)C(=O)c1cccc(O)c1C2=O | inactive | inactive | inactive | inactive | 20.9 µM (active) | 18.7 µM (active) | – | – | – | – | inactive | inactive | -6.49% (inactive) | –
CC(C)(C)c1nc2c3cc[nH]c(=O)c3c3cc(F)ccc3c2[nH]1 | 411 nM (active) | 651 nM (active) | 5.9 µM (active) | 4.69 µM (active) | 2.09 µM (active) | – | – | – | – | – | inactive | – | -16.1% (inactive) | –
CC(C)[C@@H](CS(=O)(=O)C(C)C)N1C(=O)[C@@](C)(CC(=O)O)C[C@H](c2cccc(Cl)c2)[C@H]1c1ccc(Cl)cc1 | 18600 nM (active) | 14.6 µM (active) and 16.6 µM (active) | 1.66 µM (active) | 2.09 µM (active) | – | 0.209 µM (active) | 4.17 µM (active) | 0.295 µM (active) | – | – | – | 0.933 µM (active) | – | 1.17 µM (active)
COC(c1ccccc1)(c1ccccc1)[C@H](Oc1nc(C)cc(C)n1)C(=O)O | inactive | inactive | inactive | inactive | inactive | – | – | – | – | – | inactive | – | 2.42% (inactive) and -1.06% (inactive) | –
CCCCOc1ccc(CC(=O)NO)cc1 | inactive and 14.8 µM (active) | inactive and 18.6 µM (active) | inactive | inactive | inactive | – | – | – | – | – | – | – | -10.9% (inactive) | –
COc1c(C)cnc(Cn2cnc3c(Cl)nc(N)nc32)c1C | 132 nM (active) | 235 nM (active) | 0.743 µM (active) | 0.662 µM (active) | 0.662 µM (active) | – | – | 0.264 µM (active) | 0.296 µM (active) | 2 µM (active) | 1.78 µM (active) | – | – | –
CCCc1nn(C)c2c(=O)[nH]c(-c3cc(S(=O)(=O)N4CCN(C)CC4)ccc3OCC)nc12 | inactive | 18600 nM (active) | inactive | inactive | inactive | – | – | – | – | – | inactive | – | – | –
O=C(O)CCNC(=O)c1ccc(N=Nc2ccc(O)c(C(=O)O)c2)cc1 | inactive | inactive | inactive | inactive | – | inactive | inactive | inactive | inactive | – | inactive | inactive | 4.01% (inactive) and 3.9% (inactive) | inactive
Cn1cc(CNCC2CCN(c3ncc(C(=O)NO)cn3)CC2)c2ccccc21 | 66.1 nM (active) | 16.6 nM (active) | 0.372 µM (active) | 0.332 µM (active) | 0.296 µM (active) | – | 0.132 µM (active) | 0.148 µM (active) | 0.132 µM (active) | 1.26 µM (active) | 0.794 µM (active) | 0.235 µM (active) | – | –
CCCCS(=N)(=O)CCC(N)C(=O)O (stereo not given) | 24100 nM (active) | 17100 nM (active) | inactive | inactive | 16.6 µM (active) | – | – | – | inactive | – | inactive | – | 9.43% (inactive) | –
